Measured values taken from PubChem BioAssay (NCI).
The panel holds about 83,000 compounds, 20% with a hit somewhere; the sample as a whole holds those more often.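 Note: values are percent growth. 100 is the growth of untreated cells, values between 100 and 0 indicate rising inhibition; between -100 and 0 indicates cell death.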 A number with no mark means an inactive call. Activity calls are given as the source filed them. The calls were made as follows: active = growth percent below 10; inactive = the rest.

These compounds were tested on OVCAR-5 ovarian (assay: NCI-60 one-dose screen, 48 h (100 = growth as untreated, 0 = no growth, -100 = all killed)). Details: 10 µM unless noted.

Compared with `CN1C(=O)/C(=C\c2nc([P+](c3ccccc3)(c3ccccc3)c3ccccc3)c(N3CCOCC3)o2)SC1=S`, `N#Cc1c(-c2ccc(Cl)cc2)nc(NN2C(=O)c3ccccc3C2=O)nc1N1CCOCC1` is higher in growth: 96.7% for the first, 102% for the second.

First: COc1ccc(C(=O)c2cc3c(N)c(C(=O)Nc4ccc(C)cc4)sc3nc2C)cc1
Second: Cc1nc2sc(C(=O)Nc3ccc(Br)cc3)c(N)c2cc1C(O)c1ccccc1 (stereo not given)
The growth of the first is lower: 29.6% for the first, 92% for the second.

Going from `Cc1sc2nc(NCCc3c[nH]c4ccc(Cl)cc34)[nH]c(=O)c2c1C` to `CC(=O)c1c(C)nc(SCC(=O)Nc2cccc(O)c2)n1-c1ccc(Cl)cc1`, the growth rises from 62.5% to 104%.

Going from `CC/C(=C(/c1ccc(Cl)cc1)c1ccc(OCCN(C)C)cc1)c1ccc(Cl)cc1` to `COc1ccc(C/C(C)=C(\c2ccc(Cl)cc2)c2ccc(OCCN3CCCCC3)cc2)cc1`, the growth falls from 83.9% to 81.4%.

First: CNC(=O)c1[nH]cc(-c2ccc(OC)cc2)c1-c1cc(OC)c2c(c1OC)OCO2
Second: COc1cc2c(c(OC)c1OC)CCC(c1cccc(C(=O)Nc3cccc(Cl)c3)c1)O2 (stereo not given)
The growth of the first is higher: 95.8% for the first, 75.3% for the second.

Going from `C=CCc1c(O)c(C(=O)/C=C/c2ccccc2)c(OC)c2ccoc12` to `COc1cc2oc(-c3cccc(NC(=O)c4ccccc4)c3)cc(=O)c2c(OC)c1OC`, the growth rises from 90.5% to 100%.

First: COc1ccc(-c2cc(-c3ccc(Cl)cc3)c(C#N)c(=O)n2Cc2ccc(C(=O)Nc3ccccc3N)cc2)cc1
Second: CCOC(=O)c1ccc(NC(=O)c2nc(-c3cc(OC)c(OC)c(OC)c3)n(-c3ccc(Cl)cc3)n2)cc1
The growth of the first is lower: 96.7% for the first, 101% for the second.

Going from `COc1ccc(/C=C/C(=O)c2cccc(OCCCCOc3cccc(C(=O)/C=C/c4ccc(OC)c(OC)c4)c3)c2)cc1OC` to `CCCCNC(=O)Oc1ccc(/C(=C(/C)Cc2ccc(OC)cc2)c2ccc(OCCN(CC)CC)cc2)cc1`, the growth falls from 102% to 82%.

Compared with `Cc1ccc(CNc2ccc3nc(CCC4CCCCC4)[nH]c3c2)cc1`, `Cc1ccc(C(=O)c2ccc(CC(=O)N/N=C/c3ccccc3O)n2C)cc1` is higher in growth: 57.8% for the first, 92% for the second.

Compared with `Cc1ccc2c(c1)=C/C(=C\c1cc(-c3ccccc3)oc1O)C(=O)N=2`, `COc1ccc(C(=O)N2c3ccccc3Sc3ccccc32)c(OC)c1` is lower in growth: 97.9% for the first, 47.8% for the second.

Going from `O=C(CSc1nnc(-c2cnccn2)n1-c1ccccc1)c1ccc(Cl)cc1` to `CNc1nnc2n(-c3ccccc3)c(=O)c3cnn(-c4ccccc4)c3n12`, the growth rises from 96.9% to 99.3%.

Going from `O=C(Nc1ccc(Oc2cccc(Cl)c2)c(Cl)c1)c1cnccn1` to `COc1cc(OC)c(NC(=O)c2cc3ccccc3cc2O)cc1Cl`, the growth rises from 60.4% to 89%.

First: C=CCOC(=O)Nc1cccn([C@H](Cc2ccccc2)C(=O)NCCC(C)C)c1=O
Second: Cc1nc2sc(C(=O)Nc3cccc4ccccc34)c(N)c2cc1C(O)c1ccccc1 (stereo not given)
The growth of the first is higher: 117% for the first, 37.4% for the second.

Compared with `N#Cc1nc(-c2ccc(F)cc2)oc1S(=O)(=O)N1CCCCC1`, `CSc1nc(N)c(NS(=O)(=O)c2ccc(C(C)=O)cc2)c(=O)[nH]1` is higher in growth: 95.9% for the first, 104% for the second.

Compared with `COc1ccc2cc1Oc1ccc(cc1)C[C@H]1c3c(cc4c(c3Oc3cc5c(cc3OC)CCN(C)[C@@H]5C2)OCO4)CCN1C`, `COc1ccc(/C=N\Nc2nc(SCCC(C)C)nc(-c3ccc(OC)cc3)c2C#N)cc1` is lower in growth: 90.2% for the first, 63.3% for the second.

Going from `C=C1C(=O)O[C@H]2[C@H]1CC/C(COC(=O)/C=C\C(=O)NCc1ccc(Cn3c(=O)sn(CCI)c3=O)cc1)=C\CC[C@@]1(C)O[C@@H]21` to `CCOC(=O)c1c(NC(=O)c2ccc(Cl)cc2)sc2c(CN(C)C)c(O)ccc12`, the growth rises from 77.7% to 95.2%.

Compared with `[O-]/[N+](=C\c1ccc(-n2cc(Cc3ccccc3Cc3cn(-c4ccc(/C=[N+](/[O-])c5ccccc5)cc4)nn3)nn2)cc1)c1ccccc1`, `CCO/C=N/C1=C(C#N)C(c2ccc(Cl)cc2)c2sc3c(F)cccc3c2O1` (stereo not given) is lower in growth: 112% for the first, 89.2% for the second.

Compared with `COC1/C=C/OC2(C)Oc3c(C)c(O)c4c(O)c(c(/C=N/Nc5ccc([N+](=O)[O-])cc5[N+](=O)[O-])c(O)c4c3C2=O)NC(=O)C(C)=C/C=C/C(C)C(O)C(C)C(O)C(C)C(OC(C)=O)C1C` (stereo not given), `CC(C)(C)[Si](C)(C)OC1[C@@H](CNC(=O)NC(=O)NC(N)=O)O[C@@H](n2cnc3c(NC(=O)Nc4ccccc4)ncnc32)[C@H]1O[Si](C)(C)C(C)(C)C` (stereo not given in full) is higher in growth: 48.3% for the first, 96.1% for the second.

In the case of `COc1ccc2c(c1)c(-c1nc(-c3c[nH]c4ccncc34)cs1)cn2C`, the growth is reported as -72.9% (active).
`COc1cc2nc3cc([N+](=O)[O-])ccc3c(NCCNCC(C)O)c2cc1OC` (stereo not given) was tested, and the growth was 5.11% (active).
For `CCC(=C(c1ccc(OCCN2CCCCC2)cc1)c1ccc(OCCN2CCCCC2)cc1)c1ccc(Cl)cc1`, the growth was -95.4% (active).
`CCCNc1nc2ccccc2c2c1S(=O)(=O)c1ccc(Cl)cc1C2=O` was tested, and the growth was 8% (active).
